Screening data from PubChem BioAssay.
This is a sample that favours compounds with a hit; in the whole collection about 4.9% have one here.
Calb FLC: affects C. albicans growth with fluconazole; C. albicans CaCi-2 (fluconazole-resistant clinical isolate) + fluconazole, Alamar Blue growth, 48 h; AID 1979; growth inhibition, % (no concentration beside the values); 300,000 tested, 0.57% active;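 active = growth inhibition above about 58% in most replicates, limit read from the data, passing the limit was not always enough; inconclusive = exactly half the replicates above a set limit; inactive = most replicates below a set limit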;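 note: all wells also contain fluconazole at 8 µg/ml as a sub-toxic cotreatment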
PP1 counter: counter-screen for PP5 inhibitors: inhibitors of human PP1-alpha; purified PP1alpha, OMFP fluorescence; inhibition, % at 6.7 µM; 320,000 tested, 0.9% active;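 active = inhibition above the mean inhibition of all tested compounds plus 3 SD, computed separately for each screening campaign, cut at about 15% in these data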
Mdm2 MdmX PPI: human Mdm2/MdmX binding inhibition; O15151+Q00987; 330,000 tested, 3% active; SaOS-2 split-luciferase Mdm2/MdmX complementation, luminescence; inhibition, % at 8 µM; AID 485346;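 active = inhibition of at least 50% at 8 µM in the primary screen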
Beta apoptosis: beta cell apoptosis inhibition; AID 435005; INS-1E cytokine-induced death, ATP luminescence, 48 h; percent of positive-control rescue, neutral wells zero; 300,000 tested, 0.8% active; protection from apoptosis, % (test concentration not listed);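 active = Every replicate reaches about 75%, or at least half do and their mean reaches it too, limit read from the data; inconclusive = At least half of replicates reach the limit but their mean does not; inactive = Under half of replicates reach the limit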;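 note: higher means more ATP so stronger rescue from cytokine killing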
PP5 inh: blocks human protein phosphatase 5 activity | 320,000 tested, 0.18% active | purified PP5c, OMFP substrate fluorescence | inhibition, % at 6.7 µM;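 active = inhibition above the campaign's mean inhibition across all tested compounds plus 3 SD, cut at about 9.5% in these data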
Target sequence (P53041 whole entry, looked up): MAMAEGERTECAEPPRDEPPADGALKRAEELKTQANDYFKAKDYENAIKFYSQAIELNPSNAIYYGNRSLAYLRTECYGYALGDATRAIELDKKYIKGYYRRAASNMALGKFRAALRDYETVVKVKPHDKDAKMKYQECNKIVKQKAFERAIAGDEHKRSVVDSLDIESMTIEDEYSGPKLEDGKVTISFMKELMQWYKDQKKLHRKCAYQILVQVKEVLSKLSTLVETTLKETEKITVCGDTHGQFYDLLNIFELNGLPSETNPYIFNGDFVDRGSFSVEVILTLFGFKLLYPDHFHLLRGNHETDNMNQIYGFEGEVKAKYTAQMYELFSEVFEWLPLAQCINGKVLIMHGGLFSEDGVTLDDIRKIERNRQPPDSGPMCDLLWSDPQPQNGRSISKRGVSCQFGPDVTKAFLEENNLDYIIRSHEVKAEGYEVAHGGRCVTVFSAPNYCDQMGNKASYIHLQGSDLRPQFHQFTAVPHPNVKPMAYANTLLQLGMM
CSC inhib: blocks cancer stem cells | cancer stem cell-like cells viability, luminescence | inhibition, % at 7.5 µM | 300,000 tested, 1.1% active; in the data active = inhibition above about 75%; inconclusive = no clear call, values can overlap the other calls; tested in HMLE shEcad cells
Of the large screens only hits and unclear results are named; the others gave an inactive call.

Cc1ccc(S(=O)(=O)Nc2ccc(-c3nnc(SCc4ccccc4Cl)o3)cc2)cc1	CSC inhib 88
COc1cc2c3nnc(-c4ccccc4)c-3cn(Cc3ccc(F)cc3)c2cc1OC	none
COc1ccccc1NC(=O)CSCc1nc2ccccc2[nH]1	none
Cc1ccccc1Nc1nc(-c2cccnc2)nc2ccccc12	none
CCOC(=O)c1c(-c2ccccc2Cl)cn2ccccc12	Calb FLC 90.7
Cc1nc2scc(-c3ccccc3)c2c(=O)o1	none
COc1ccc(/C=N/NC(=O)c2ccc3nc[nH]c3c2)c(OC)c1OC	none
COc1cccc(Nc2nc(-c3cccs3)nc3ccccc23)c1	CSC inhib 89
CCOC(=O)C1CCCN(CC(=O)N(C)c2c(N)n(Cc3ccccc3)c(=O)[nH]c2=O)C1 (configuration not stated)	none (no result: Calb FLC, PP1 counter, PP5 inh)
CCn1c(=O)c(C(=O)NCc2cccnc2)c(O)c2ccccc21	Calb FLC 94
CN(C(=O)COC(=O)C1(C)CC1(Cl)Cl)c1c(N)n(Cc2ccccc2)c(=O)[nH]c1=O (configuration not stated)	none (no result: Calb FLC)
CCc1nnc(NC(=O)C2Cc3ccccc3CN2S(=O)(=O)c2c(C)c(C)cc(C)c2C)s1 (configuration not stated)	PP1 counter 16.8
Cc1ccccc1OCC(=O)N/N=C/c1cc2ccccc2nc1Cl	none
C(=C\c1ccccc1)/CN1CCN(c2ncnc3c2oc2ccccc23)CC1	Calb FLC 92
O=C(CN1CCN(c2nc(-c3ccc(Cl)cc3)cs2)CC1)NCc1ccco1	PP1 counter 16 (no result: Beta apoptosis, CSC inhib)
COc1ccc(Cl)cc1S(=O)(=O)N1CCC(C(=O)NCc2ccco2)CC1	none
Nc1ccc(N=Nc2ccccc2)c(N)n1	none (no result: Calb FLC, Beta apoptosis, CSC inhib)
CC(=O)NC1=C(C#N)C(c2ccccc2)c2c(ccc3ccccc23)O1 (configuration not stated)	CSC inhib 78
CCn1c(=O)c(C(=O)NNS(=O)(=O)c2ccc(C)cc2)c(O)c2ccccc21	none
COc1ccc(-c2nn3c(-c4ccccc4)nnc3s2)cc1	none
C#CCOCCOCCOCCNc1nc(N2CCN(C(=O)CCCCCCCCCCNC(=O)[C@H]([C@@H](C)CC)n3cc(CCCCN=C(N)N)nn3)CC2)nc(N2CCN(C(=O)CCCCCCCCCCNC(=O)[C@H]([C@@H](C)CC)n3cc(CCCCN=C(N)N)nn3)CC2)n1	PP1 counter 74, Beta apoptosis 99 (no result: Calb FLC)
Cc1onc(-c2ccccc2)c1C(=O)NC(=S)Nc1sc2c(c1C#N)CCCC2	Calb FLC inconclusive
CCN1CCN(S(=O)(=O)c2ccc(C(C)(C)C)cc2)CC1	none
Cc1ccc(-n2nnnc2Sc2ccc(S(=O)(=O)NCCN(C)C)cc2[N+](=O)[O-])cc1	CSC inhib 99 (no result: Mdm2 MdmX PPI)
COc1ccc(CNC(=O)CCn2c(=O)oc3ccccc32)c(OC)c1	none
Cc1ccc(NC(=O)Cc2nn(C)c(=O)c3ccccc23)cc1F	Beta apoptosis 86.4
Cc1[nH]n(C(N)=S)c(=O)c1N=Nc1ccc(S(=O)(=O)N2CCCCCC2)cc1	Calb FLC 104
Cc1ccc(-c2nnc(NC(=O)c3ccc([N+](=O)[O-])o3)o2)c(C)c1	Calb FLC 84.8
Cc1ccc(NC(=O)Cn2c(=O)oc3cc(S(=O)(=O)N4CCC(C)CC4)ccc32)cc1C	Beta apoptosis 76.0
COc1ccc(O)c(C(=O)c2cnc3nc4ccccc4n3c2)c1	Beta apoptosis 83 (no result: Mdm2 MdmX PPI)
CN(Cc1ccncn1)C(=O)C1CCC(=O)N(Cc2cccc(C(F)(F)F)c2)C1 (configuration not stated)	none
Cc1ccc(NC(=O)N2CCCC2C(=O)NCC2CCCO2)cc1 (configuration not stated)	none
O=C(Nc1cccc(S(=O)(=O)NC2=NCCCCC2)c1)c1cc(-c2ccco2)nc2ccccc12	PP1 counter 17
COc1ccc(CNC(=O)CCNC(=O)c2ccc(C(C)(C)C)cc2)cc1OC	none (no result: Calb FLC, PP1 counter, Beta apoptosis, PP5 inh, CSC inhib)
O=C(O)CN1C(=O)/C(=C\c2cc(Br)ccc2OCc2ccc(Cl)cc2Cl)SC1=S	CSC inhib 108
CCN(CC)c1ccc(/C=N/N2C(C)CCCC2C)c(O)c1 (configuration not stated)	none (no result: CSC inhib)
C[N+]1=C(/C=C/Nc2ccccc2Cl)C(C)(C)c2ccccc21	Beta apoptosis 99
Cc1ccc(C(=O)Nc2ccc(C(=O)N/N=C/c3c[nH]c4ccccc34)cc2)cc1	none
CCCSc1ccc([C@H]2N[C@@](C)(C(=O)OC)[C@H]3C(=O)N(CC)C(=O)[C@@H]23)cc1	none (no result: Calb FLC, PP1 counter, PP5 inh, CSC inhib)
Cc1ccc(/C=N/Nc2cc(C)nc(NCc3ccccc3)n2)cc1	CSC inhib 97
O=C1NC2(CCCCC2)NN1c1ccccc1	none
